Laboratory results published in PubChem BioAssay.
Activity calls are given as the source filed them.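 How the source made its calls: active means inhibition of the reporter signal at or above 50%; inactive means inhibition below 50%.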

assay: TLR3 IRF3 reporter activation blockers – cell-based, poly I:C stimulus, luciferase, 10K MLSCN set, primary screen (AID 602277); conditions: HEK293-TLR3 RL24 IRF3 luciferase reporter, at 10 µM, active compounds read high

inhibition, inactive:
COc1ccc(N(CC(=O)Nc2cc(C)ccc2C)S(=O)(=O)c2c(C)nn(C)c2C)cc1 21.3%
Cc1nnc(NC(=O)CSc2cn(CCNC(=O)c3ccccc3)c3ccccc23)s1 -44.3%
CC1(C)CC(=O)C(C(=O)CCCCC(=O)C2C(=O)CC(C)(C)CC2=O)C(=O)C1 -20.4%
O=C(CN(c1ccc(F)cc1)S(=O)(=O)c1ccc2c(c1)OCCO2)Nc1ccc2c(c1)OCO2 16.1%
CCOC(=O)N1CCN(C(=O)CSc2nnc(-c3cccc(Cl)c3)o2)CC1 18.7%
O=c1oc2c3c4c(cc2s1)CCCN4CCC3 31.7%
CCOC(=O)N1CCN(C(=O)CSc2cc(C)nc3c(-c4ccccc4OC)c(C)nn23)CC1 -5.36%
Cc1ccc(-c2noc(-c3ccccc3C(=O)NCC3CCCO3)n2)cc1 (centres undefined) -30.1%
CCS(=O)(=O)N1CCCC(C(=O)NCc2cccc(OC)c2)C1 (centres undefined) 3.19%
CC1=C(C(=O)OC2CCCCCC2)C(c2ccc(C)o2)C2=C(CCCC2=O)N1 (centres undefined) -19.9%
CC(=O)N1CCN(C(=O)COc2ccc(Br)cc2)CC1 13.4%
Cc1ccc(NC(=O)CSc2nnc(-c3ccccn3)n2C)cc1 -5.25%
Nn1c(SCC(=O)NC2CCCCC2)nnc1C1CC1 16.1%
O=C(NC1CCCc2ccccc21)c1ccc(CNc2c(N3CCOCC3)c(=O)c2=O)cc1 (centres undefined) 27%
Nc1nc(-n2cnnc2)nn1-c1ccccc1 4.43%
Cc1cccc(-n2ncc3c(NCc4cccnc4)ncnc32)c1 -205%
CCCn1c(O)c(CN2CCCC(C)C2)c(C)c(C#N)c1=O (centres undefined) 22.1%
C=CCn1c(SCn2nnc3ccccc3c2=O)nnc1-c1ccc(Br)cc1 -21.1%
Cc1cc(NS(=O)(=O)Cc2ccccc2)cc(C)c1OCC(=O)N1CCOCC1 10.6%
O=S(=O)(NC1CCCC1)c1ccccc1Cl 15.4%
CCOC(=O)c1[nH]c2ccccc2c1NC(=O)C(CC)CC 40.3%
O=C(C1CCN(C2CC(=O)N(c3ccc(F)cc3)C2=O)CC1)N1CCOCC1 (centres undefined) 13%
Cc1cc(C(=O)Nc2cccnc2)no1 -20.9%
Cc1occc1C(=O)Nc1nnc(C2CCCCC2)s1 -13.3%
Cc1cccc(CCNC(=O)CCc2nc(-c3ccccc3F)no2)c1 2.35%
CCOC(=O)N1CCC(NC(=O)Cn2ncc3c4ccccc4n(C)c3c2=O)CC1 26%
CCCn1c(-c2ccc(F)cc2)cnc1SCC(=O)O 19.8%
CC1CCN(C(=O)CSc2nnc(-c3ccc(S(=O)(=O)N4CCOCC4)cc3)n2C)CC1 0.175%
Cc1cc(=O)n2nc(N3CCCC(C(=O)N4CCc5ccccc54)C3)sc2n1 (centres undefined) 37.1%
CCOC(=O)c1ccc(NC(=O)CSc2n[nH]c(-c3ccncc3)n2)cc1 -15.4%
CCOC(=O)N1CCC(c2cc(=O)n3[nH]cc(C(=O)OC)c3n2)CC1 35.8%
COc1ccc(C(=O)CSc2nnc(C3CCCCC3)n2N)c(OC)c1 11.5%
Cc1ccc(C)c(NC(=O)c2ccc3c(c2)N(Cc2ccc(F)cc2)C(=O)CS3=O)c1 (centres undefined) 20.4%
COc1cc(C2CC(=O)NC3=C2C(=O)CC(C)(C)C3)ccc1O (centres undefined) 16.2%
